Source: PubChem BioAssay (NCI)
The panel holds about 83,000 compounds, 20% with a hit somewhere; the sample as a whole holds those more often.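 Single-concentration screen, 48 h exposure, 96-well plates. Endpoint: percent growth. Below 10 = active.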 Active and inactive are the calls of the source.

Test system: OVCAR-3 ovarian
Assay: NCI-60 one-dose screen, 48 h (100 = growth as untreated, 0 = no growth, -100 = all killed)
Conditions: 10 µM unless noted

Structure (SMILES) | growth
COc1cc(-c2cc3ncccc3c3nc(OCCN(C)C)c4cccnc4c23)cc(OC)c1OC | -25.6% (active)
CN(C)CCCC1(c2ccc(F)cc2)OCc2cc(-c3ccc(C(F)(F)F)nc3)ccc21 (stereo not drawn) | 84.6% (inactive)
Cn1cc(-c2csc(-c3cn(CCNC(=O)OC(C)(C)C)c4ccccc34)n2)c2cccnc21 | 86.3% (inactive)
N#CC1=C(N)Oc2c(c(N)nn2-c2ccccc2)C1c1ccc(Cl)cc1Cl (stereo not drawn) | 110% (inactive)
CCN1CCN(C(=O)[C@]23CC[C@@H](C)[C@H](C)[C@H]2C2=CC[C@@H]4[C@@]5(C)C/C(=C/c6cccc(OC)c6OC)C(=O)C(C)(C)[C@@H]5CC[C@@]4(C)[C@]2(C)CC3)CC1 | 31.2% (inactive)
Cc1csc(Nc2nc(-c3ccc(Cl)cc3)nc(C(Cl)(Cl)Cl)n2)n1 | 67% (inactive)
COc1ccc(/C=C(\C#N)c2cc3ccccc3n2S(C)(=O)=O)cc1 | 94.8% (inactive)
Cc1cc(Cl)c2c(N(C)C)cccc2n1 | 100% (inactive)
O=C1c2ccccc2NC(c2cn(-c3ccccc3)nc2-c2cccs2)N1Cc1ccccc1 (stereo not drawn) | 89.3% (inactive)
COCCNC1=C(Cl)C(=O)c2ccccc2C1=O | 116% (inactive)
Oc1ccc(Nc2ccccc2)cc1 | 94.2% (inactive)
COC(=O)[C@]12CC[C@@H](C)[C@H](C)[C@@H]1C1=CC[C@@H]3[C@@]4(C)C[C@@H](OC(C)=O)[C@H](OC(C)=O)[C@@](C)(COC(C)=O)[C@@H]4[C@H](O)C[C@@]3(C)[C@]1(C)CC2 | 15% (inactive)
Cc1c(C)c2c(c(C)c1NC(=O)CCCCCCC(=O)O)CCC(C)(CCCC(C)CCCC(C)CCCC(C)C)O2 (stereo not drawn) | 65.5% (inactive)
